Most compounds without a hit are left out; they make up all but 1.8% or so of the library.
Neddyl block – cullin neddylation inhibition | P61081+Q13564 | TR-FRET cullin neddylation, biochemical | calls only at 25 µM | 0.58% of 360,000 active | AID 651699; in the data active = inhibition above about 36%
MBD2 DNA inh – MBD2-methylated oligo binding inhibition. AID 686964. TR-FRET, MBD2 binding to methylated oligonucleotide. 0.31% of 370,000 active. Q9UBB5. inhibition, % at 4.4 µM; in the data active = inhibition above about 13%
UBC13 polyUb – inhibitors of human UBC13 polyubiquitin chain formation. P61088. TR-FRET. inhibition, % at 20 µM. 0.47% of 330,000 active; in the data active = inhibition above about 45%, passing the limit was not always enough
Target sequence (P61088 whole entry, looked up): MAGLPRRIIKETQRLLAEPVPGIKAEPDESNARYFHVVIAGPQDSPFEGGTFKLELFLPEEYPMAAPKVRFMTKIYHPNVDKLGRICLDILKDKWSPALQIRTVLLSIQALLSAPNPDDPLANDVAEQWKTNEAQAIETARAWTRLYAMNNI
UHRF1 MBD2 ctr – UHRF1 methyl-DNA binding inhibition; UHRF1 binding to methylated oligo, TR-FRET; inhibition, % at 4.4 µM; Q96T88; 0.75% of 370,000 active; in the data active = inhibition above about 21%;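 also: UHRF1 SRA domain binding a hemimethylated CpG hairpin DNA probe; 0% = median of test compound wells and 100% = reference inhibitor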
An asterisk follows results filed as active; i = inactive; x = not tested or not shown; + = active, no number.

SMILES	Neddyl block	MBD2 DNA inh	UBC13 polyUb	UHRF1 MBD2 ctr
O=C(Cc1cccs1)N(c1ccc(F)cc1)C1(C(=O)NC2CCCCC2)CCCC1	i	4	-7	27*
Cc1ccc(-c2nnc3ccc(SCC(=O)NCc4ccco4)nn23)cc1	i	13	-4	22*
CCn1c(N2CCN(Cc3ccc([N+](=O)[O-])cc3)CC2)nc2ccccc21	i	0	-5	11
CC(=O)O[C@]1(C(C)=O)CCC2C3CCC4=C/C(=N/OCC(=O)O)CC[C@]4(C)C3CC[C@@]21C (some centres undefined)	i	0	5	-2
CCOC(=O)N1CCC(N2C(=O)c3ccccc3C2Nc2ccc3c(C)cc(=O)oc3c2)CC1 (centres undefined)	x	1	12	33*
C#CCOCCOCCOCCNc1nc(N2CCN(C(=O)[C@H](CCCCN)n3cc([C@@H](N)CO)nn3)CC2)nc(N2CCN(C(=O)[C@H](Cc3cc4ccccc4[nH]3)n3cc([C@@H](N)Cc4ccc(O)cc4)nn3)CC2)n1	x	x	106*	x
O=c1[nH]c2ccc(S(=O)(=O)N3CCN(C4CCCCC4)CC3)cc2[nH]c1=O	+	-3	12	-2
Cc1nccn1CCCNC(=O)CC1C(=O)NCCN1Cc1ccccc1C(F)(F)F (centres undefined)	i	-1	22	-1
Cc1[nH][nH]c(=O)c1C(c1c(C)[nH][nH]c1=O)c1cn(Cc2ccccc2Cl)c2ccccc12	i	-5	x	23*
COc1ccc(CNC(=O)OC23CN(C(=O)OC(C)C)N(C(=O)OC(C)C)CC2(O)CN(S(=O)(=O)c2ccc(C)cc2)C3)cc1OC (centres undefined)	i	-3	x	1
O=C(c1ccco1)N1CCN(C(c2cccs2)c2nnnn2C2CCCCC2)CC1 (centres undefined)	i	4	0	86*
Cc1ccccc1-n1c(O)cc(=O)[nH]c1=S	i	8	16	21*
O=C(O)c1ccccc1NS(=O)(=O)c1ccc(NN=Cc2ccccc2F)c([N+](=O)[O-])c1	i	-8	-83	33*
Nc1ncnc2c1ncn2[C@@H]1O[C@H](COP(=O)(O)OP(=O)(O)OP(=O)(O)O)[C@@H](O)[C@H]1O	+	-1	10	-1
COc1ccc(C(=O)C2CCCN(C(=O)c3c4c(nn3C)CCCC4)C2)cc1F (centres undefined)	i	2	-4	39*
O=C(C1CC1)N1CCc2sccc2C1c1ccc(Cl)cc1 (centres undefined)	i	4	0	51*
Nc1ccc(N2CCOCC2)c2nonc12	i	19*	-49	30*
O=C(N/N=C/c1cc(Br)c(O)c(Br)c1)c1cc2c(ccc3ccccc32)o1	+	-3	-6	-2
CCCCCc1nnc(NC(=O)c2ccc3nc[nH]c3c2)s1	i	2	-5	57*
Cc1cc(NC(=O)CSc2ccc3nnc(-c4ccccn4)n3n2)no1	+	-4	2	-2
N=c1c(C(=O)NCc2ccccc2)cc2c(=O)n3ccccc3nc2n1Cc1ccco1	x	-7	-4	-9
CCC(=O)c1cccc2c1N=CC1=C(CC(C)(C)CC1=O)N2	+	5	-1	2
O=c1oc2ccccc2c(NCCO)c1[N+](=O)[O-]	i	1	-14	41*
Cc1ccc(CN2CCC[C@]3(N[C@H](c4ccc(C)cc4)[C@@H]4C(=O)N(Cc5ccccc5)C(=O)[C@@H]43)C2=O)cc1	i	0	x	22*
CC(C)Cc1nc(N2CCN(C(=O)c3ccco3)CC2)c(C#N)c2c1CCCC2	i	2	3	-1
SMILES	Neddyl block	MBD2 DNA inh	UBC13 polyUb	UHRF1 MBD2 ctr
CC1CCN(S(=O)(=O)c2cccc(C(=O)N(C)C3(C)CCS(=O)(=O)C3)c2)CC1 (centres undefined)	i	0	-5	-3
Cc1ccc(CNC(=O)c2ccc(-n3cccc3)cc2)cc1	i	11	x	35*
O=C(O)CCCCCn1c(SCC(=O)Nc2ccc(F)cc2)nc2ccsc2c1=O	i	0	37	4
CCS(=O)(=O)N1Cc2ccccc2CC1C(=O)Nc1cccc(C)c1 (centres undefined)	i	4	8	50*
CSc1nc2cc(F)c(F)cc2n1C	i	0	2	-2
CCc1cccc2c(C(=O)C(NCCCOC)c3ccccc3)c[nH]c12 (centres undefined)	i	3	28	2
COCCCNC(=S)N1CCN(c2nc(-c3ccc(F)cc3)cs2)CC1	i	6	-10	65*
COC1=CC(=O)C[C@@H](C)[C@]12Oc1c(Cl)c(OC)cc(OC)c1C2=O	+	3	2	5
COc1cc(OC)cc(C(=O)NC(=S)NNC(=O)[C@H]2C[C@@H]2c2ccccc2)c1	+	1	-18	-1
O=C(Nc1cc([N+](=O)[O-])ccc1Cl)c1cccnc1	i	5	4	-1
CCCc1[nH]nc2c1C(c1ccc(OCCN3CCOCC3)c(OCC)c1)C(C#N)=C(N)O2 (centres undefined)	i	5	1	-2
NC(=O)C1(N2CCCCC2)CCN(C(=S)NC2CCCC2)CC1	i	-9	0	-1
CCN(C(=O)COC(=O)c1c(C)c(-c2ccccc2)nc2ccccc12)C1CCS(=O)(=O)C1 (centres undefined)	i	0	13	7
O=C(O)C/C(=C\c1ccc2c(c1)OCO2)c1nc2ccccc2s1	+	4	0	-1
COc1ccc(NC(=O)CN2C(=O)NC3(CCCC3)C2=O)cc1OC	i	5	-4	3
COc1ccc(-c2nc3c4ccccc4ccn3c2CC2CCCCC2)cc1OC	i	7	x	23*
CC(NCC1COc2ccccc2O1)C(=O)NCc1ccccc1 (centres undefined)	i	9	2	25*
CCC(=O)N(Cc1cc2ccc(C)cc2n2nnnc12)C1CCCCC1	i	3	0	3
Cc1ccc(S(=O)(=O)N2CCC(C(=O)N[C@H](C(=O)N3CCN(C)CC3)C(C)C)CC2)cc1	i	1	1	22*
CC(C)(C)OC(=O)N1CCC[C@H]1C(=O)NCC1CCC(C(=O)O)CC1 (some centres undefined)	i	3	11	1
Cc1ccc(-n2c(Cc3cccn3C)nnc2SCC(=O)N2CCN(c3ccccc3)CC2)cc1	i	5	6	2
CC1=Cc2ccccc2C(C#N)N1C(=O)c1ccccc1 (centres undefined)	i	4	-11	5
COc1ccc(-n2nnnc2C(c2cc3ccccc3o2)N2CCN(C/C=C/c3ccccc3)CC2)cc1 (centres undefined)	i	5	x	23*
CCOc1cc(C2C(C#N)=C(N)Oc3n[nH]c(CC)c32)ccc1OCCN1CCOCC1 (centres undefined)	i	5	-10	22*
CCN(CC)CCCNc1oc(/C=C/c2ccccc2)nc1C#N	x	-6	13	-5
SMILES	Neddyl block	MBD2 DNA inh	UBC13 polyUb	UHRF1 MBD2 ctr
CNC(=O)NC(=O)CSc1ccc(S(=O)(=O)N2CCOCC2)cn1	i	-7	-10	-1
CC(=O)Nc1ccc2nc3c(=O)n(C)c(=O)n(C)c3nc2c1	+	-6	-60	-2
COc1ccc(NC(=O)CN2C(=O)c3cccc4cccc2c34)c(OC)c1	i	-1	12	0
CCN(CC)CCCNC(=O)c1nn(-c2ccc(OC)cc2OC)c(=O)c2ccccc12	i	1	-3	0
C#CCOCCOCCOCCNc1nc(N2CCN(C(=O)C(Cc3ccc(O)cc3)n3cc(C(N)CC(C)C)nn3)CC2)nc(N2CCN(C(=O)C(Cc3cc4ccccc4[nH]3)n3cc(C(N)C(C)CC)nn3)CC2)n1 (centres undefined)	x	x	77*	x
C[C@H]1CN([C@@H](C)CO)S(=O)(=O)c2ccc(C#Cc3cccnc3)cc2O[C@@H]1CN(C)C(=O)Nc1ccc2c(c1)OCO2	i	7	x	22*
CN(C)c1ccc(-c2nc3cnccn3c2Nc2ccc3c(c2)OCCO3)cc1	+	4	10	-1
Cc1ccc(S(=O)(=O)n2nc(OC(=O)c3ccco3)cc2N)cc1	i	-4	-6	3
COc1ccc(CCNC(=O)C2CCN(S(=O)(=O)N3CCOCC3)CC2)cc1OC	i	12	1	4
Cc1onc(-c2c(Cl)cccc2Cl)c1NC(=O)NN(C)c1ccc([N+](=O)[O-])cn1	i	1	-11	7
O=C(N/N=C/c1ccoc1)c1cc(O)cc(O)c1	i	5	8	28*

Source: PubChem BioAssay
